From PubChem BioAssay (NCI)
Compounds without any hit were thinned out: in the full panel of roughly 79,000, 15% have a hit. Calls of active or inactive are those of the source. No stated cut-off is given here; in the data, active means growth inhibition above about 70%; inactive means the rest.

Tests used:
[1] = NCI Yeast Anticancer Drug Screen. Data for the rad50 strain (AID 155);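 further: 0% = growth of vehicle-only cultures of the same strain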; details: S. cerevisiae rad50 strain growth inhibition; at 50.0 µM; hits give high values
Outline: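 Vehicle-treated cultures provide the reference for the growth inhibition reported for compound-exposed, repair-deficient yeast.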

[2] = NCI Yeast Anticancer Drug Screen. Data for the mec2-1 strain (AID 157); details: S. cerevisiae mec2-1 strain, at 50.0 µM, hits give high values
Outline: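 Yeast mec2-1 mutant treated with compound. Readout: growth inhibition vs vehicle controls.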

[3] = NCI Yeast Anticancer Drug Screen. Data for the sgs1 mgt1 strain (AID 161);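 further: 0% = growth of cultures given vehicle only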; details: S. cerevisiae sgs1 mgt1 strain, at 50.0 µM, hits give high values
Outline: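 Read-out: growth inhibition vs vehicle controls. Cells: mutant yeast strain deficient in DNA damage repair.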

[4] = NCI Yeast Anticancer Drug Screen. Data for the cln2 rad14 strain (AID 165);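 further: 0% = growth equal to vehicle treated cultures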; details: S. cerevisiae cln2 rad14 strain, at 50.0 µM, hits give high values
Outline: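 cln2 rad14 yeast strain; compound exposure; growth inhibition read vs vehicle controls.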

[5] = NCI Yeast Anticancer Drug Screen. Data for the bub3 strain (AID 167); details: S. cerevisiae bub3 mutant strain, at 50.0 µM, hits give high values
Outline: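 Mutant yeast screening strain plus compound; vehicle-treated cultures serve as the 0% inhibition reference.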

[6] = NCI Yeast Anticancer Drug Screen. Data for the mlh1 rad18 strain (AID 175); details: S. cerevisiae mlh1 rad18 strain growth inhibition; at 50.0 µM; hits give high values
Outline: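 Yeast w/ defined DNA-repair lesions; compound exposure; growth vs vehicle controls → % inhibition.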

Measured: growth inhibition

CCCC(=O)NC(Nc1ccc(S(=O)(=O)Nc2ccc(OC)nn2)cc1)(C(F)(F)F)C(F)(F)F
inactive: [1] 1.55% | [2] -19.1% | [3] -0.6% | [4] 0.35% | [5] -16.8% | [6] -9.25%

CC(=O)Oc1ccccc1/C=C1\N=C(c2ccccc2)OC1=O
inactive: [1] -5.25% | [2] 2.25% | [3] 1.85% | [4] -30.2% | [5] -5.25% | [6] -6.4%

COc1ccc(/C(C)=N/NC(=O)c2ccncc2)c(OC)c1
inactive: [1] -7.85% | [2] -20.6% | [3] -29.2% | [4] -29.4% | [5] -42.6% | [6] -33.1%

CC(C)(C)C(=O)OCCN(CCOC(=O)C(C)(C)C)C(=O)COC(=O)C(C)(C)C
inactive: [1] 31.4% | [2] -0.95% | [3] 21.1% | [4] 20.7% | [5] -3.25% | [6] 20.4%

Nc1ncnc2c1nnn2C1CCC(CP(=O)(O)O)C1 (centres undefined)
inactive: [1] 8.05% | [2] 4.45% | [3] -4.65% | [4] 17.9% | [5] 7.3% | [6] 21.6%

CC1=CCCCC1=O
inactive: [1] -7.25% | [2] -4.35% | [3] 5.6% | [4] 2.4% | [5] -12.9% | [6] -4.15%

COc1ccc(C(C#N)CC(=O)c2ccccc2)cc1 (centres undefined)
inactive: [1] 6.4% | [2] 10.9% | [3] 0.95% | [4] 4.45% | [5] -2.6% | [6] -8.35%

N#Cc1ccc[n+]([O-])c1
inactive: [1] -8.8% | [2] -6.1% | [3] 0.05% | [4] -0.7% | [5] 7.65% | [6] -4.6%

CCOC(=O)CC1(CC(=O)OCC)OCCO1
inactive: [1] -6.2% | [2] 7.1% | [3] -2.05% | [4] -4.15% | [5] -28.8% | [6] -26.2%

C[n+]1ccc(Nc2ccc(NC(=O)c3ccc(N)cc3)cc2)cc1
inactive: [1] 12.9% | [2] 20.4% | [3] 8.6% | [4] -5.05% | [5] 6.25% | [6] 17.4%

CC(C)(C)OC(=O)N(CCNS(=O)(=O)c1cccc2cnccc12)CCC(=O)ON1C(=O)CCC1=O
inactive: [1] 4.7% | [2] -0.2% | [3] 17.8% | [4] 14.7% | [5] 23.3% | [6] 6.35%

Nc1cc(Cl)cc2c1nc(NCCO)c1ccccc12
active: [4] 97.9%
inactive: [1] 54.7% | [2] 60.3% | [3] 49.1% | [5] 51.6% | [6] 56.5%

Brc1cccc(N=NN2CCCC2)c1
inactive: [1] 14.7% | [2] 25.4% | [3] 28.9% | [4] 9.6% | [5] 7.7% | [6] 47.1%

CC1(C)N=C(N)N=C(N)N1c1cccc(CO)c1
inactive: [1] 0.5% | [2] 9.5% | [3] 1.15% | [4] -2.45% | [5] 15.2% | [6] 28.2%

CS(=O)(=O)OC1COCC1OS(C)(=O)=O (centres undefined)
inactive: [1] 8% | [2] 6.15% | [3] 9.05% | [4] -0.8% | [5] -5.3% | [6] -6.1%

O=C1OC(=O)C2C3C=CC(C3)C12 (centres undefined)
inactive: [1] 17.2% | [2] -5.35% | [3] 23.1% | [4] -20.4% | [5] -1.45% | [6] 21.4%

O=C(NCCO)c1cc2ccccc2cc1O
inactive: [1] -1.9% | [2] -25.3% | [3] -10.4% | [4] -3.5% | [5] -17.9% | [6] 7.55%

O=C(C[N+](=O)[O-])OCc1ccccc1
inactive: [1] 14.8% | [2] 22.8% | [3] 6.4% | [4] -18.1% | [5] -0.4% | [6] 4.65%

OCc1ccc2[n+](c1)CCC1c3ccccc3NC21 (centres undefined)
inactive: [1] -8.35% | [2] -8.75% | [3] -18.6% | [4] -8.4% | [5] -26.3% | [6] -6.45%
